Consider 14 compounds from the supplement of paper PMC6522484.

± gives the standard deviation of the averaged measurements.

In test [1] the test system is DLD1. The test is described as follows: cell viability (CellTiter-Glo) relative to plate median (fraction of plate median); higher = more viable cells. The conditions noted are these: 5 µM; treatment time 24 h; reporter: 7TFP. The gist of the method: (§1)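 Colorectal cancer lines with stably integrated lentiviral TCF/Wnt firefly luciferase reporters received library compounds at a final 5 µM, 24 h after seeding into 384-well plates, for a 24 h exposure. Reported figures are plate-median-normalised firefly luciferase or CellTiterGlo luminescence per well. They average two independent replicates.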
(In general: In ATP-based viability assays light output follows the ATP content of the culture.)

The test system of the next test is HCT116. The description is as above. To be noted: 5 µM; treatment time 24 h; reporter: TCF4/Wnt. In short, it runs like this: as §1
In test [2] the test system is SW480. Described as above. To be noted: 5 µM; treatment time 24 h; reporter: 7TFP. The gist of the method:
as §1

Test [3] has as its system DLD1. Put plainly: TCF/Wnt firefly luciferase reporter signal relative to plate median (fraction of plate median); higher = higher Wnt reporter signal. To be noted: 5 µM; treatment time 24 h; reporter: 7TFP. In short, it runs like this:
as §1

The test system of test [4] is SW480. The test is described as above. The conditions noted are these: 5 µM; treatment time 24 h; reporter: 7TFP. The gist of the method:
as §1

`CC(C)c1c(O)ccc2c1CC[C@H]1[C@@](C)(CO)CCC[C@]21C`: the cell viability with DLD1 [1] was determined as 1.07 ± 0.057; in the test on HCT116, 1.03 ± 0.15; in the test with SW480 [2] it was 1.1 ± 0.085. The “TCF/Wnt firefly luciferase reporter signal” value with DLD1 [3] came to 1.06 ± 0.19; in the test with SW480 [4] it was 1.04 ± 0.021.

For the compound `CCCCCCCCCCCCCCCCCCCCCCO`, the cell viability turned out to be 1.04 ± 0.076 in the test on DLD1 [1], 0.941 ± 0.065 in the test with HCT116 and 0.97 ± 0.036 with SW480 [2]. The figures for the “TCF/Wnt firefly luciferase reporter signal” value in the test with DLD1 [3] and in the test with SW480 [4] were 0.869 ± 0.032 and 0.927 ± 0.066, respectively.

Regarding `CC(C)Oc1ccc2c(=O)c(-c3ccccc3)coc2c1`, the cell viability with DLD1 [1] came to 0.972 ± 0.013; with HCT116, 1.05 ± 0.083; with SW480 [2], 1.01 ± 0.021. For the same compound, the “TCF/Wnt firefly luciferase reporter signal” value with DLD1 [3] is 1.24 ± 0.21; in the test on SW480 [4] it was 0.949 ± 0.34.

In the case of `COC(=O)C[C@H]1C(C)(C)[C@@H](O)[C@@H]2CC3=C4CC(O)O[C@@H](c5ccoc5)[C@]4(C)CCC3[C@@]1(C)C2=O` (stereo partly drawn) [3,16-DIDEOXYMEXICANOLIDE-3beta-DIOL], the cell viability in the test with DLD1 [1] was found to be 1.1 ± 0.085; in the test with HCT116, 1.04 ± 0.042; in the test with SW480 [2] it was 1.035 ± 0.0071. Besides, the “TCF/Wnt firefly luciferase reporter signal” value stood at 1.02 ± 0.15 in the test with DLD1 [3] and 0.896 ± 0.076 with SW480 [4].

For the compound `O=c1c(O)c(-c2ccc(O)cc2)oc2ccccc12`, the cell viability in the test with DLD1 [1] worked out at 0.975 ± 0.05; in the test on HCT116, 1.16 ± 0.05; in the test with SW480 [2], 1.01 ± 0.034. Further, the “TCF/Wnt firefly luciferase reporter signal” value in the test with DLD1 [3] is 1.05 ± 0.028; with SW480 [4] it was 0.957 ± 0.047.

With `COc1c2c(c(O)c3c4c(c(C)cc13)[C@@H]1O[C@@]3(C(OC)OC)O[C@@H]1[C@@](O[C@H]1CC(O)[C@@](O)(C(C)=O)C(C)O1)(O4)[C@@]3(O)Cn1cnc3nc(N)[nH]c(=O)c31)C(=O)C(O)CC2O[C@H]1CC(C)(O)[C@H](OC(C)=O)C(C)O1` (stereo not given in full) [Gutingimycin], the cell viability stood at 0.932 ± 0.022 with DLD1 [1], 0.966 ± 0.0057 in the test with HCT116 and 0.946 ± 0.059 with SW480 [2]. The “TCF/Wnt firefly luciferase reporter signal” value was determined as 0.87 ± 0.14 in the test on DLD1 [3] and 0.898 ± 0.07 in the test with SW480 [4].

Take `COc1cc2c(cc1OC)[C@@H]1C(=O)c3ccc4c(c3O[C@@H]1CO2)C=CC(C)(C)O4`: the cell viability in the test with DLD1 [1] came out at 1.09 ± 0.021; in the test on HCT116, 0.79 ± 0.14; in the test on SW480 [2], 1.02 ± 0.094. Moreover, the “TCF/Wnt firefly luciferase reporter signal” value in the test with DLD1 [3] was found to be 0.9 ± 0.1; in the test with SW480 [4], 0.884.

`NCCCC(=O)O` [gamma-AMINOBUTYRIC ACID]: the cell viability with DLD1 [1] is 1.02 ± 0.046; with HCT116, 1.02 ± 0.11; in the test with SW480 [2] it was 1.04 ± 0.05. Moreover, the entries for the “TCF/Wnt firefly luciferase reporter signal” value in the test with DLD1 [3] and in the test on SW480 [4] were 1.06 ± 0.093 and 0.89 ± 0.24, respectively.

For the compound `C[C@H]1[C@@H](O)O[C@@H]2O[C@@]3(C)CC[C@H]4[C@H](C)CC[C@@H]1[C@@]24OO3`, the cell viability worked out at 1.05 ± 0.09 with DLD1 [1], 0.746 ± 0.12 with HCT116 and 1.24 ± 0.05 in the test with SW480 [2]. In addition, the “TCF/Wnt firefly luciferase reporter signal” value in the test with DLD1 [3] was determined as 0.761 ± 0.2; in the test with SW480 [4], 1.01 ± 0.052.

With `C[C@@H]1CC2C3C[C@H](F)C4=CC(=O)C=C[C@]4(C)[C@@]3(F)[C@@H](O)C[C@]2(C)[C@@]1(O)C(=O)COC(=O)C(C)(C)C` (stereo not given in full), the values for the cell viability in the test on DLD1 [1], with HCT116 and in the test with SW480 [2] were 1.01 ± 0.021, 0.925 ± 0.039 and 1 ± 0.025, respectively. The “TCF/Wnt firefly luciferase reporter signal” value in the test on DLD1 [3] is 1.16 ± 0.064; in the test with SW480 [4], 1.085 ± 0.0071.

On to `CO/N=C1\CN(c2nc3c(cc2F)c(=O)c(C(=O)O)cn3C2CC2)CC1CN` (stereo not given), for which the cell viability with DLD1 [1] worked out at 1.04 ± 0.06; in the test on HCT116, 1.09 ± 0.057; in the test with SW480 [2] it was 0.995 ± 0.021. For the same compound, the “TCF/Wnt firefly luciferase reporter signal” value is 0.971 ± 0.11 with DLD1 [3] and 1.06 ± 0.042 in the test with SW480 [4].

As to `Cc1ccc(/C(=C\CN2CCCC2)c2ccccn2)cc1`, the cell viability in the test on DLD1 [1] came out at 0.984 ± 0.037; in the test on HCT116 it was 0.968 ± 0.088; in the test on SW480 [2], 0.945 ± 0.048. Moreover, the “TCF/Wnt firefly luciferase reporter signal” value in the test on DLD1 [3] is 0.886 ± 0.064; in the test with SW480 [4], 0.956 ± 0.091.

With `COC1=C(O)C(=O)c2c(cc3oc(C(C)=O)c(O)c3c2O)C1=O`, the cell viability came out at 1.03 ± 0.055 with DLD1 [1], 1.07 ± 0.064 in the test on HCT116 and 0.985 ± 0.064 in the test with SW480 [2]. Besides, the “TCF/Wnt firefly luciferase reporter signal” value in the test on DLD1 [3] came to 1.05 ± 0.11; in the test with SW480 [4], 0.949 ± 0.027.

Consider `C[C@]12C=CC(=O)C=C1CC[C@@H]1[C@@H]2C(=O)C[C@@]2(C)[C@H]1CC[C@]2(O)C(=O)CO`, for which the cell viability was 1 ± 0.085 in the test with DLD1 [1], 1.125 ± 0.0071 with HCT116 and 1.07 ± 0.057 in the test with SW480 [2]. For the same compound, the “TCF/Wnt firefly luciferase reporter signal” value in the test on DLD1 [3] came to 1.035 ± 0.0071; in the test with SW480 [4], 0.91 ± 0.17.
